# In ChEMBL document CHEMBL1961873, “Compounds: GSK PKIS; Assays: Nanosyn kinase panel” (2012):
# “And” between values parts separate entries of the source, which are not always exact repeats. Equal entries are not always repeated.
# Tests used:
# [1] = target: Tyrosine-protein kinase receptor UFO (Homo sapiens) (UniProt P30530); conditions: at 1 µM
# [2] = target: Tyrosine-protein kinase Blk (Homo sapiens) (UniProt P51451); conditions: at 0.1 µM
# [3] = target: Tyrosine-protein kinase Blk (Homo sapiens) (UniProt P51451); conditions: at 1 µM
# [4] = target: T1, Cytoplasmic tyrosine-protein kinase BMX (Homo sapiens) (UniProt P51813); conditions: at 0.1 µM
# T1 sequence (whole entry): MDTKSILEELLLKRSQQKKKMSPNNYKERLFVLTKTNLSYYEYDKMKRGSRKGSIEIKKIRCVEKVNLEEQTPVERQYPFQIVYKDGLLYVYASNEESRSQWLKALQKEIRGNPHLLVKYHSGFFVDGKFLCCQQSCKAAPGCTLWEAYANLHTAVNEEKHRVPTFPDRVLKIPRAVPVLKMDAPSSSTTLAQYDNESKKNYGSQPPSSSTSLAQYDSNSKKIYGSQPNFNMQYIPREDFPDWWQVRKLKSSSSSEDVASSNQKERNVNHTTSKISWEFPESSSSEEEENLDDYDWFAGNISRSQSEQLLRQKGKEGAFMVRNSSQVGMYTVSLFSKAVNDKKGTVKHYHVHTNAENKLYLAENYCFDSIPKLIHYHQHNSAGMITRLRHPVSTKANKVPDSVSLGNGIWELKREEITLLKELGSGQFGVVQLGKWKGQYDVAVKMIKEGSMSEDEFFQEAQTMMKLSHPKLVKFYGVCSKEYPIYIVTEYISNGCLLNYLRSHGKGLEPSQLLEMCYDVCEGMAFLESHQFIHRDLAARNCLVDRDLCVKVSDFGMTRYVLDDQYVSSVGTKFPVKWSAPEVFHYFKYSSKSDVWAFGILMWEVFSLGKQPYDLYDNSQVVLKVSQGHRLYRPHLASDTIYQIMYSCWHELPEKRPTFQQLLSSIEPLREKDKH
# [5] = target: T1, Cytoplasmic tyrosine-protein kinase BMX (Homo sapiens); conditions: at 1 µM
# [6] = target: Protein-tyrosine kinase 6 (Homo sapiens) (UniProt Q13882); conditions: at 0.1 µM
# [7] = target: Protein-tyrosine kinase 6 (Homo sapiens) (UniProt Q13882); conditions: at 1 µM
# [8] = target: Tyrosine-protein kinase BTK (Homo sapiens) (UniProt Q06187); conditions: at 0.1 µM
# [9] = target: Tyrosine-protein kinase BTK (Homo sapiens) (UniProt Q06187); conditions: at 1 µM
# [10] = target: Tyrosine-protein kinase CSK (Homo sapiens) (UniProt P41240); conditions: at 0.1 µM
# [11] = target: Tyrosine-protein kinase CSK (Homo sapiens) (UniProt P41240); conditions: at 1 µM
# [12] = target: T2, Discoidin domain-containing receptor 2 (Homo sapiens) (UniProt Q16832); conditions: at 0.1 µM
# T2 sequence (whole entry): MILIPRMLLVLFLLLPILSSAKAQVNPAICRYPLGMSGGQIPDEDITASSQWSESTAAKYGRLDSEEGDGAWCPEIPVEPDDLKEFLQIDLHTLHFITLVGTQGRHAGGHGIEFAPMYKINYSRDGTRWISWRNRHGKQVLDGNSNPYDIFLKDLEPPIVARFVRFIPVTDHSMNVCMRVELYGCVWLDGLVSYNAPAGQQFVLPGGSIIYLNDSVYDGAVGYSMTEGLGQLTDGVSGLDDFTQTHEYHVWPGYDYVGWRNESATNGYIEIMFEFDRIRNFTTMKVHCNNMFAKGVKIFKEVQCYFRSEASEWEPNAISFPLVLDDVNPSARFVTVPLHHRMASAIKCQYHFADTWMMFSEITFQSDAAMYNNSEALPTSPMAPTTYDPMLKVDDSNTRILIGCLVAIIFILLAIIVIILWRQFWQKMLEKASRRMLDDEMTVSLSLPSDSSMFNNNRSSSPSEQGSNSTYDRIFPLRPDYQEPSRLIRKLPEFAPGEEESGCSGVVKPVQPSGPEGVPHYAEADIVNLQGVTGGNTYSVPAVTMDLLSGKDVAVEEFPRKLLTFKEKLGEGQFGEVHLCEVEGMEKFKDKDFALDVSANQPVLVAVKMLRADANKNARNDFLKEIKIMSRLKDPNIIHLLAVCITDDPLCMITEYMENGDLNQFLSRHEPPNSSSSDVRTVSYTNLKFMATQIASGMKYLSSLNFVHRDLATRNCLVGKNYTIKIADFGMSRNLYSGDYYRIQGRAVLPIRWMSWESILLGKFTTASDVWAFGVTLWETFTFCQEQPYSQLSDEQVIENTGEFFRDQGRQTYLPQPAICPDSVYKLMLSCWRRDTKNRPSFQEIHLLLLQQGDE
# [13] = target: T2, Discoidin domain-containing receptor 2 (Homo sapiens); conditions: at 1 µM
# [14] = target: Epidermal growth factor receptor (Homo sapiens) (UniProt P00533); conditions: at 0.1 µM
# [15] = target: Epidermal growth factor receptor (Homo sapiens) (UniProt P00533); conditions: at 1 µM
# [16] = system: Epidermal growth factor receptor (Homo sapiens), P00533 [L858R]; conditions: at 0.1 µM
# [17] = system: Epidermal growth factor receptor (Homo sapiens), P00533 [L858R]; conditions: at 1 µM
# [18] = system: Epidermal growth factor receptor (Homo sapiens), P00533 [L861Q]; conditions: at 0.1 µM
# [19] = system: Epidermal growth factor receptor (Homo sapiens), P00533 [L861Q]; conditions: at 1 µM
# [20] = system: Epidermal growth factor receptor (Homo sapiens), P00533 [T790M]; conditions: at 0.1 µM
# Sequence of Epidermal growth factor receptor (Homo sapiens), P00533 [T790M] (P00533 whole entry T790M): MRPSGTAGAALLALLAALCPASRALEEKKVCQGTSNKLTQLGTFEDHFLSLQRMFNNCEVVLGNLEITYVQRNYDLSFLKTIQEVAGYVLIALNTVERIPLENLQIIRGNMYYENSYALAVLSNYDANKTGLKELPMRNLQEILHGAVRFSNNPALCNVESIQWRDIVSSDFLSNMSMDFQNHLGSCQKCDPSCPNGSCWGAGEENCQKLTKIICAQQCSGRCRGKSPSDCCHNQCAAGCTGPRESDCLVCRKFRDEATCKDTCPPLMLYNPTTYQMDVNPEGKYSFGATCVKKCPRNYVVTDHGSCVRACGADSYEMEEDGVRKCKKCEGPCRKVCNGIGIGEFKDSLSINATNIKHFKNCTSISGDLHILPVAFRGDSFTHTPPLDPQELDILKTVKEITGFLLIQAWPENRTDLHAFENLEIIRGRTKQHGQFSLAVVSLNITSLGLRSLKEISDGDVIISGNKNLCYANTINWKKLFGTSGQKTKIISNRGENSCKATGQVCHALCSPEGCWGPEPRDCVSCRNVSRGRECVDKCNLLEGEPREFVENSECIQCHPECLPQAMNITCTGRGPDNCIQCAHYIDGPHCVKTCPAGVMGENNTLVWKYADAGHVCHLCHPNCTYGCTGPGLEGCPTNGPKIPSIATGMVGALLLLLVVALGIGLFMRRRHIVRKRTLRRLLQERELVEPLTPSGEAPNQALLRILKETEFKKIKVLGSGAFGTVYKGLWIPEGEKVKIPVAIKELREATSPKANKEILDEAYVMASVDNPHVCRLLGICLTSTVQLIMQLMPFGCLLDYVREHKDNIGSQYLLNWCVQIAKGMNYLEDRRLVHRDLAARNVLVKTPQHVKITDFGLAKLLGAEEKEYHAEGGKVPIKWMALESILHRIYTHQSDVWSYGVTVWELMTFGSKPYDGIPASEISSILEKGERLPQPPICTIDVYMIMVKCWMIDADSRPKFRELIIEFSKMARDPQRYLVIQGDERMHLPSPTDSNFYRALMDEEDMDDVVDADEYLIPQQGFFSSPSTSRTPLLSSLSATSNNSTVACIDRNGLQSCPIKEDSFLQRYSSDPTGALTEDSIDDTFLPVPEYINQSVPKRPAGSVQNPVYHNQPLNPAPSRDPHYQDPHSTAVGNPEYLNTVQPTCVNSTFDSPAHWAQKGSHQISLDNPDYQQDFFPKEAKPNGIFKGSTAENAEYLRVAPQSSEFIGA
# Sequence of Tyrosine-protein kinase receptor UFO (Homo sapiens) (P30530 whole entry): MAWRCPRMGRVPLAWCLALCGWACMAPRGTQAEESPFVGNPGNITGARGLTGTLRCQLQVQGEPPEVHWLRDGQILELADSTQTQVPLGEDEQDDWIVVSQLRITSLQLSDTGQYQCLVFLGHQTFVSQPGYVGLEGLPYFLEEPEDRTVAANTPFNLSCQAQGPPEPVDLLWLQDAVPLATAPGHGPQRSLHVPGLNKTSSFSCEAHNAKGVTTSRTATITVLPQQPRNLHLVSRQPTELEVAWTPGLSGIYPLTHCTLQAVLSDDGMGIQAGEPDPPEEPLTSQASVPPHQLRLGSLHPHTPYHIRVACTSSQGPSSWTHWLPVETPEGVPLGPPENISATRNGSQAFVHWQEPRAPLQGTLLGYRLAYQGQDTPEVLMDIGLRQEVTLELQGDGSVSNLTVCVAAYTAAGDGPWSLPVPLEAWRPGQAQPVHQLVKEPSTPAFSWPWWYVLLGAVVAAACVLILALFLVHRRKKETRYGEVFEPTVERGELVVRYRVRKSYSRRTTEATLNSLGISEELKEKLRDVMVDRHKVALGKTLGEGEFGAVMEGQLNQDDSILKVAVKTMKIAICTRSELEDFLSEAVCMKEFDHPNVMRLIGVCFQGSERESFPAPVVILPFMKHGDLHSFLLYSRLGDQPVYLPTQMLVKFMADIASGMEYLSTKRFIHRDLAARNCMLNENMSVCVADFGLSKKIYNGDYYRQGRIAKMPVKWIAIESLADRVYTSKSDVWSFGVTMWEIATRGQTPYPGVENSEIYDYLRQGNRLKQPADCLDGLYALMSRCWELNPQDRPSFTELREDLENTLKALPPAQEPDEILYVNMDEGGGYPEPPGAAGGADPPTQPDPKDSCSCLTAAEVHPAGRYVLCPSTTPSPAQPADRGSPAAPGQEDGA
# Sequence of Tyrosine-protein kinase CSK (Homo sapiens) (P41240 2-450 limits assumed): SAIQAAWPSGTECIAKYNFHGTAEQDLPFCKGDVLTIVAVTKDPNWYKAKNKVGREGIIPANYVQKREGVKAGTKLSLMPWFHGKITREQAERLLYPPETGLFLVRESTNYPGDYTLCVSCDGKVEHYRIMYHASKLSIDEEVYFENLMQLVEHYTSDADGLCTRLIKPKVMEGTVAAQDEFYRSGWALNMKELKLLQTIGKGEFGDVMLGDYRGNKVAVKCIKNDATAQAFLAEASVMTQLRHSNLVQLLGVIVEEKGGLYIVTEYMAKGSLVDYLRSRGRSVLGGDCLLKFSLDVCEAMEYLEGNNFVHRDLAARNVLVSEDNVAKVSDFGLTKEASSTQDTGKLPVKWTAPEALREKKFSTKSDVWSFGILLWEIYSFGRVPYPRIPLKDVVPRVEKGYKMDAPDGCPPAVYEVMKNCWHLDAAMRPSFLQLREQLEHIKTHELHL
# Sequence of Tyrosine-protein kinase Blk (Homo sapiens) (P51451 2-505 limits assumed): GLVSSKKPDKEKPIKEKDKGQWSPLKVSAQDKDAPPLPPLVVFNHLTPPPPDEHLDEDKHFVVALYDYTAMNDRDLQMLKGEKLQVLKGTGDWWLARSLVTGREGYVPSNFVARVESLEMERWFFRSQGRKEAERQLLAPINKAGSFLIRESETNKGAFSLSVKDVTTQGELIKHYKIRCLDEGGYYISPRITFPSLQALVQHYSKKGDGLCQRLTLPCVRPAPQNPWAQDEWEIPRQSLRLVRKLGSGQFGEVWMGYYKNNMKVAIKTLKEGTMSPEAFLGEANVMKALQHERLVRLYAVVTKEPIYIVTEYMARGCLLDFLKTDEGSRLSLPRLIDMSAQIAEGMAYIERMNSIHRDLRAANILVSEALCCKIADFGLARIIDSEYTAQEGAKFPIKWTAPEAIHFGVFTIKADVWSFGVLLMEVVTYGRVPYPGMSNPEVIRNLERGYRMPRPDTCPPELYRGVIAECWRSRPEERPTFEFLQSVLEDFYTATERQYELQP
# Sequence of Epidermal growth factor receptor (Homo sapiens) (P00533 whole entry): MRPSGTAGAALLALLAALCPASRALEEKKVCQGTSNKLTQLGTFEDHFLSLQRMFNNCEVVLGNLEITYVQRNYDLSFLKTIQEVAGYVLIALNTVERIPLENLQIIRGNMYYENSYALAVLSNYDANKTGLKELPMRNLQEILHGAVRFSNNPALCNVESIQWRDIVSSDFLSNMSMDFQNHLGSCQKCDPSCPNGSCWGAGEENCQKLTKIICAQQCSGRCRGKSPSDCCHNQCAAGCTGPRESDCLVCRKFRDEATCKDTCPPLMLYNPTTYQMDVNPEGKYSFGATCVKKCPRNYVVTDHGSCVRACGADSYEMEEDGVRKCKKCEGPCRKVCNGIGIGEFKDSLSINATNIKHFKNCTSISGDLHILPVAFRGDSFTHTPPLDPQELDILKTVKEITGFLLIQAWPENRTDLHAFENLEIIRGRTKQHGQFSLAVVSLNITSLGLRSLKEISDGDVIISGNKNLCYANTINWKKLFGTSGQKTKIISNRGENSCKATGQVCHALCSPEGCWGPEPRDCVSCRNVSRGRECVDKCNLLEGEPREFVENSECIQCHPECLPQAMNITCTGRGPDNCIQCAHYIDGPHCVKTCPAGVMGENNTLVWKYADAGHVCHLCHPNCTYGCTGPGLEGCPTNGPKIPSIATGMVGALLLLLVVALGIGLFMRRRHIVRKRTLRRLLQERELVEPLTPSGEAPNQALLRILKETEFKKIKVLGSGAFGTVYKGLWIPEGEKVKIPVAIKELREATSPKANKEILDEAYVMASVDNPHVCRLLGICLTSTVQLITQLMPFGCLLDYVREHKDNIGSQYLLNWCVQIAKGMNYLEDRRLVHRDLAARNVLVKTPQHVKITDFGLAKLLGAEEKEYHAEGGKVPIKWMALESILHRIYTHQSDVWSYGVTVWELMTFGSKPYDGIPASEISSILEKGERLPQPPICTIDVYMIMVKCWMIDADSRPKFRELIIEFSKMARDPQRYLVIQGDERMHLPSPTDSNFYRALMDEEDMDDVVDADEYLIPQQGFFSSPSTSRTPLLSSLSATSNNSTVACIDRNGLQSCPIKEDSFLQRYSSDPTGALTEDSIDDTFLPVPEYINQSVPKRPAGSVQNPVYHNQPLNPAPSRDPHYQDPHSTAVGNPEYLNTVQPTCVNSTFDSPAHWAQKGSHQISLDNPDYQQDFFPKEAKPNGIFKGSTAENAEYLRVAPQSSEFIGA
# Sequence of Protein-tyrosine kinase 6 (Homo sapiens) (Q13882 whole entry, looked up): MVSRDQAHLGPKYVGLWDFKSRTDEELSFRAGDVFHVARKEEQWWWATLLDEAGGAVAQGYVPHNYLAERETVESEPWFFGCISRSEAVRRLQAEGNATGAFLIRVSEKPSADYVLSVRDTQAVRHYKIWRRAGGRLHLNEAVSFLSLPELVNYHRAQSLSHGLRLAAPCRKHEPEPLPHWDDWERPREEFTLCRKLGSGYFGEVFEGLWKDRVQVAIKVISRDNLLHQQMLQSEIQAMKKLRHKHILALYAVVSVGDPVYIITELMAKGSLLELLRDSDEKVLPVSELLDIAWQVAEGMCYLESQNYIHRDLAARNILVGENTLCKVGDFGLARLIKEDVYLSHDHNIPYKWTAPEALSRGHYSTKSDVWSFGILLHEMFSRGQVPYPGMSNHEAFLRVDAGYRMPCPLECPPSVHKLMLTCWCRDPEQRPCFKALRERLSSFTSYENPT
SMILES,inhibition [1],inhibition [2],inhibition [3],inhibition [4],inhibition [5],inhibition [6],inhibition [7],inhibition [8],inhibition [9],inhibition [10],inhibition [11],inhibition [12],inhibition [13],inhibition [14],inhibition [15],inhibition [16],inhibition [17],inhibition [18],inhibition [19],inhibition [20]
O=C(O[C@H]1CN[C@H](C#Cc2cc3ncnc(Nc4ccc5c(cnn5Cc5ccccc5)c4)c3s2)C1)N1CCOCC1,2.46%,-0.69%,6.27%,-1.03%,2.39%,1.71%,2.7%,2.14%,1.05%,-1.39%,4.15%,0.56%,0.22%,72.3%,83.3%,14.2%,56.2%,25.9%,44.2%,0.87%
COc1ccc(Nc2ncc(-c3ccccc3)o2)cc1OC,3.31%,1.21%,24.1%,-7.7%,4.92%,0.75%,2.71%,0.8%,2.81%,1.21%,-1.08%,-0.12%,5.66%,1.83%,5.16%,-1.38%,2.96%,-1.19%,0.83%,0.72%
CN1CCC(C(=O)Nc2n[nH]c3nc(-c4ccc(O)cc4)c(Br)cc23)CC1,-2.51% and -3.39%,-0.49% and 1.32%,0.8% and 4.39%,4.12% and 2.58%,3.63% and 4.39%,4.15% and 1.12%,9.38% and 6.4%,-3.39% and 0.29%,-2.64% and 0.46%,-0.63%,7.63% and 4.28%,-0.34% and 1.94%,0.35% and 3.34%,-1.4% and 2.45%,-1.83% and 5.5%,3.81% and 2.33%,5.88% and 4.98%,2.69% and 0.43%,2.01% and 1.22%,2.13% and 0.11%
Cc1cc(O)cc(C)c1/C=C/c1cncc(C(=O)OC(C)(C)C)c1,-3.72%,4.36%,21.7%,9.3%,47.3%,18.1%,67.5%,0.92%,12.8%,7.62%,32.9%,1.51%,2.49%,1.62%,5.14%,3.7%,17%,2.25%,4.72%,0.92%
Cn1c(-c2nonc2N)nc2cnccc21,-1.86%,0.51%,0.41%,9.58%,4.09%,4.32%,4.24%,0.86%,0.33%,3.1%,-0.66%,0.53%,2.78%,8.18%,8.08%,3.74%,5.92%,3.1%,4.3%,1.55%
CCOc1ccc2c(-c3ccnc(Nc4cc(OC)cc(C(F)(F)F)c4)n3)cnn2n1,-1.43%,0.5%,4.83%,-3.75%,2.82%,1.51%,2.17%,-0.58%,-0.1%,-0.12%,0.11%,-0.19%,1.4%,2.81%,5.28%,2.28%,3.23%,1.52%,2.39%,0.36%
CCCNc1cccc(-n2ncc3c(N/N=C/c4ccncc4)ncnc32)c1,13.2%,14.2%,62.9%,1.67%,13.4%,8.53%,51%,1.43%,4.2%,2.59%,12.1%,1.93%,7.68%,3.46%,33.5%,14%,71.8%,2.74%,31.4%,-0.43%
CN(c1ccc(NC(=O)NCCN2CCOCC2)cc1)c1ccnc(Nc2ccc(CS(C)(=O)=O)cc2)n1,-4.88%,2.89%,8.61%,0.59%,22.6%,2.66%,8.9%,1.05%,2.3%,3.59%,13.1%,24.3%,76%,-0.15%,1.28%,3.77%,6.75%,2.81%,3.82%,2.04%
CN(C)CCNC(=O)Nc1ccc(N(C)c2ccnc(Nc3ccc(CS(C)(=O)=O)cc3)n2)cc1,-0.6%,2.78%,9.64%,3.74%,10.5%,4.92%,5.13%,2.45%,3.65%,3.68%,1.47%,0.92%,9.89%,1.32%,3.79%,3.58%,3.5%,2.9%,2.38%,3.69%
O=C(O[C@H]1CN[C@H](C#Cc2cc3ncnc(Nc4ccc5c(ccn5Cc5cc(F)ccc5F)c4)c3s2)C1)N1CCOCC1,-5.54%,2.36%,8.13%,4.47%,4.96%,3.43%,4.9%,0.02%,2.23%,3.21%,2.68%,2.04%,2.8%,65.5%,76.4%,11.2%,53.6%,22.6%,39%,20%
Nc1ncnc2occ(-c3ccc(NC(=O)Nc4cc(C(F)(F)F)ccc4F)cc3)c12,37.3% and 23.5%,4.09% and 1.25%,39% and 23.5%,17.8% and 9.86%,69.5% and 57.2%,3.76% and -0.33%,4.26% and 3.06%,0.97% and 0.09%,5.11% and 1.18%,6.39% and 0.36%,41% and 18.6%,46.1% and 33.6%,80% and 79.7%,1.05% and 12.5%,5.41% and 15.6%,2.23% and 3.14%,1.42% and 3.22%,3.11% and 1.25%,1.69% and 1.44%,1.74% and 0.3%
COc1cccc(-n2ncc3c(N/N=C/c4ccc(C(=O)NCCN(C)C)cc4)ncnc32)c1,40.9%,18.1%,73%,9.47%,46.3%,9.98%,53.4%,1.25%,1.98%,3.74%,22%,7.86%,41%,16.7%,56.4%,63.6%,90.6%,23%,68.7%,0.59%
O=C1Nc2ccccc2/C1=C1\CCc2cc(O)ccc21,1.9%,4.37%,22%,0.61%,7.52%,5%,4.05%,-0.87%,0.47%,5.49%,4.47%,2.06%,3.76%,0.24%,1.05%,1.94%,2.87%,2.16%,-0.57%,1.76%
